# Source: PubChem BioAssay (NCATS)
# Where “and” joins values, the source holds several entries; their conditions need not be identical. Equal entries are not always repeated. Records with an inconclusive call do not appear. Entries that show only a call come without a potency. The source holds several records for some structures; these can differ, active in one and inactive in another. Calls of active or inactive are those of the source. Unless noted, calls follow the shape of the dose curve; as a rule, active = well fitted curve in the direction sought with a large enough effect; inconclusive = small, poorly fitted or top-dose-only effect, or another doubt; inactive = no such curve, though single readings can be large; an effect the other way counts as inactive or inconclusive.
# Key:
# [1] = molecular target: Cytochrome P450 1A2 (Homo sapiens) (UniProt P05177); experiment: p450-cyp1a2 (AID 410; calls by dose curve; also: potency is read from the fitted curve at half-maximal effect)
# How it was run: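 O-Demethylation of luciferin 6' methyl ether by human CYP1A2 is monitored as luciferase luminescence. Substrate sits at Km (100uM); enzyme is 20nM. Values are scaled to 57 uM furafylline as maximal inhibition.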
# [2] = Stat Signaling Pathway (AID 446; active = well fitted curve in either direction with a large enough effect, not every such curve was filed as active;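 also: ME-180 cervical cancer cells given 40 pM IL-6 alongside compound; SIE-controlled beta-lactamase reporter measured as 460/530 nm FRET emission ratio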)
# How it was run: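 Overnight-plated ME-180 cells bearing a STAT Inducible Element beta-lactamase reporter; 5 h co-exposure to compound and 40 pM IL-6; values normalized to 300 pM IL-6 and 125 nM JAK inhibitor controls.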
# [3] = molecular target: Glucocorticoid receptor (Homo sapiens) (UniProt P04150); experiment: GR-GFP Redistribution (AID 450;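 active = compounds whose dose series gives a full or clear partial fitted curve of increased nuclear translocation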; also: potency is read from the fitted curve at half-maximal effect); details: U2OS GR-GFP nuclear translocation, laser cytometry, 2 h
# [4] = molecular target: Glucocorticoid receptor (Homo sapiens) (UniProt P04150); experiment: GR-EFC Redistribution (AID 451; calls by dose curve; also: potency is read from the fitted curve at half-maximal effect); details: CHO-K1 GR-EFC translocation, beta-gal luminescence, 2 h
# How it was run: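 CHO-K1 cells stably expressing nuclear-localized β-gal enzyme acceptor and GR fused C-terminally to the enzyme donor fragment; ligand-driven nuclear translocation restores β-gal by complementation. Compounds titrated up to 46 uM final, 2 h at 37 °C; luminescence read.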
# [5] = molecular target: Cytochrome P450 2C19 (Homo sapiens) (UniProt P33261); experiment: qHTS Assay for Inhibitors and Substrates of Cytochrome P450 2C19 (AID 899); also: nearly all actives have a fitted effect of over 60% in size; also: potency is read from the fitted curve at half-maximal effect
# How it was run: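 In 50mM KPO4, the reaction held 5nM enzyme and KM-level (10uM) Luciferin-H EGE; it ran 60 min at 37C after NADPH regeneration and a 10 min compound preincubation. Luminescence values were scaled to 57uM ketoconazole as complete inhibition.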
# ATS189 = experiment: qHTS profiling for inhibitors of Plasmodium falciparum proliferation (AID 504749); also: nearly all actives have a fitted effect of over 60% in size; also: potency is read from the fitted curve at half-maximal effect; details: P. falciparum in erythrocytes, SYBR Green DNA, 72 h; series mostly up to 12.8 µM
# How it was run: (§1)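 Quantitative HTS: compounds pinned into medium, infected erythrocytes added (0.3% parasitemia, 2.5% hematocrit), 72 h culture at 37 C under 5% CO2. Saponin/Triton lysis with SYBR Green I, overnight RT, then fluorescence read.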
# ATS95 = experiment: as above; details: P. falciparum in erythrocytes, SYBR Green DNA, 72 h; series mostly up to 12.8 µM
# How it was run: as §1
# CP203 = experiment: as above; details: P. falciparum in erythrocytes, SYBR Green DNA, 72 h; series mostly up to 12.8 µM
# How it was run: as §1
# CP215 = experiment: as above; details: P. falciparum in erythrocytes, SYBR Green DNA, 72 h; series mostly up to 12.8 µM
# How it was run: as §1
# CP335 = experiment: as above; details: P. falciparum in erythrocytes, SYBR Green DNA, 72 h; series mostly up to 12.8 µM
# How it was run: as §1
# DIV14 = experiment: as above; details: P. falciparum in erythrocytes, SYBR Green DNA, 72 h; series mostly up to 12.8 µM
# How it was run: as §1
# DIV17 = experiment: as above; details: P. falciparum in erythrocytes, SYBR Green DNA, 72 h; series mostly up to 12.8 µM
# How it was run: as §1
# [6] = NFAT Signaling Pathway (AID 444; active = well fitted curve in either direction with a large enough effect, not every such curve was filed as active;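 also: carbachol stimulus at about its EC50 of 1 µM final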); details: Jurkat NFAT-bla M1, carbachol, beta-lactamase ratio, 5 h; at 17.2 µM (top of the series) unless noted
# How it was run: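 Jurkat cells carrying an NFAT-driven β-lactamase reporter and co-transfected muscarinic M1 receptor were treated with compound plus carbachol (1 uM final, an EC50 level) for 5 h at 37 °C. CCF4 loading followed for 1 h at RT; 460/530 nm ratio gave %activity.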
# [7] = molecular target: ATP-dependent 6-phosphofructokinase (Trypanosoma brucei brucei) (UniProt O15648); experiment: qHTS Assay to Find Inhibitors of T. brucei phosphofructokinase: hit validation (AID 492961);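 also: luminescence reports ADP formed as PFK phosphorylates fructose-6-phosphate with ATP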
# How it was run: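 Reaction: 0.1 M triethanolamine pH 8.0, 5 mM MgCl2, F6P 0.5 mM, ATP 0.1 mM, PFK 1.25 nM, 45 min RT. Read-out: ADP-Glo luminescence. Analysis: concentration-response fits, classed by r2 and efficacy.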
# [8] = S16 Schwann cell PMP22 intronic element firefly luciferase assay (AID 624032); also: nearly all actives have a fitted effect of over 30% in size
# How it was run: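 Rat S16 Schwann cells stably carrying a PMP22 intronic element-driven Fluc reporter were seeded overnight, then exposed to compounds for 24 h at 37 °C. Luminescence was normalized to PTC124 (positive control) and DMSO (0% activity).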
# 7G8 = experiment: qHTS profiling for inhibitors of Plasmodium falciparum proliferation (AID 504749); also: nearly all actives have a fitted effect of over 60% in size; also: potency is read from the fitted curve at half-maximal effect; details: P. falciparum in erythrocytes, SYBR Green DNA, 72 h; series mostly up to 12.8 µM
# How it was run: as §1
# W2 = experiment: as above; details: P. falciparum in erythrocytes, SYBR Green DNA, 72 h; series mostly up to 12.8 µM
# How it was run: as §1
# [9] = molecular target: DNA dC->dU-editing enzyme APOBEC-3G (Homo sapiens) (UniProt Q9HC16); experiment: qHTS for inhibitors of Vif-A3G interactions: Validation (AID 588379)
# How it was run: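 Yellow fluorescence (Ex 488, Em 500-530) of Vif-coexpressing HeLa A3G-eYFP cells, scanned by Acumen cytometer, reports blocked A3G degradation. Cells plated at 700/well overnight at 37 deg C before compound addition, then a further overnight compound incubation at 37 deg C.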
# CP286 = experiment: qHTS profiling for inhibitors of Plasmodium falciparum proliferation (AID 504749); also: nearly all actives have a fitted effect of over 60% in size; also: potency is read from the fitted curve at half-maximal effect; details: P. falciparum in erythrocytes, SYBR Green DNA, 72 h; series mostly up to 12.8 µM
# How it was run: as §1
# GB4 = experiment: as above; details: P. falciparum in erythrocytes, SYBR Green DNA, 72 h; series mostly up to 12.8 µM
# How it was run: as §1
# Chain of Glucocorticoid receptor (Homo sapiens) (P04150 whole entry, looked up, the tested form may be a part): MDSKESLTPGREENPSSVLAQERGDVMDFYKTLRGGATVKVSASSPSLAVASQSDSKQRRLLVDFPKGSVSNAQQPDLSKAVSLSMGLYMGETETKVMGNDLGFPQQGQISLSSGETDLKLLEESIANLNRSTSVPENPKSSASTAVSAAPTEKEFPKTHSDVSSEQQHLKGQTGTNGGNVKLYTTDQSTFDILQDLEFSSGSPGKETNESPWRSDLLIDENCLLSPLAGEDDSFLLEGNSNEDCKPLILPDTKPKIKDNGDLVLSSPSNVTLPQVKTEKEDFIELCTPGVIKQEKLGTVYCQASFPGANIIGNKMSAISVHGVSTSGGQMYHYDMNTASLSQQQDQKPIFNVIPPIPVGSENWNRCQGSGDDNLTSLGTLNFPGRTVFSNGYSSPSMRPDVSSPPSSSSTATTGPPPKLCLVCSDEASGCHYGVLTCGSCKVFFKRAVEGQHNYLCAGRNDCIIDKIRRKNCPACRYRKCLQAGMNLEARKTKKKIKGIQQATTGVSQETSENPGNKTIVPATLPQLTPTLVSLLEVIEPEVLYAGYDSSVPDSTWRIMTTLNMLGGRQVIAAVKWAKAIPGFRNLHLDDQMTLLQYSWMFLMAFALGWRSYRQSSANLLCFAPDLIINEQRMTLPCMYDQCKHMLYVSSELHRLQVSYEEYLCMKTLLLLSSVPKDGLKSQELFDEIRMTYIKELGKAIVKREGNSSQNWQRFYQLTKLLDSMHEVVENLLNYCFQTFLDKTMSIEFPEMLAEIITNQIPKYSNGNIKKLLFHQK
# Chain of Cytochrome P450 1A2 (Homo sapiens) (P05177 whole entry, looked up): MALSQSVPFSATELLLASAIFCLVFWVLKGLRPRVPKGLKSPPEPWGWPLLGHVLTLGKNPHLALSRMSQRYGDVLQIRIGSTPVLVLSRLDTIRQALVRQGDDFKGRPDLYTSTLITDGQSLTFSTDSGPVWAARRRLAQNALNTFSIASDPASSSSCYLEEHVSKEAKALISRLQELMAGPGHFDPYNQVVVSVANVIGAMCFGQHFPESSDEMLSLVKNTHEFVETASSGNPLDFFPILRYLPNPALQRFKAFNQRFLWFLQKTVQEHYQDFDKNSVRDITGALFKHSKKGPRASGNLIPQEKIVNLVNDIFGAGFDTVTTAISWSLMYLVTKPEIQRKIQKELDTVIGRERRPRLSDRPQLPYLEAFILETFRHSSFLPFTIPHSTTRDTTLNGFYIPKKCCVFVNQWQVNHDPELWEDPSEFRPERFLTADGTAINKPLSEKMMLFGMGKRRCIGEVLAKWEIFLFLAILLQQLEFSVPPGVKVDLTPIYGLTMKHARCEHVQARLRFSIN
# Chain of ATP-dependent 6-phosphofructokinase (Trypanosoma brucei brucei) (O15648 whole entry, looked up): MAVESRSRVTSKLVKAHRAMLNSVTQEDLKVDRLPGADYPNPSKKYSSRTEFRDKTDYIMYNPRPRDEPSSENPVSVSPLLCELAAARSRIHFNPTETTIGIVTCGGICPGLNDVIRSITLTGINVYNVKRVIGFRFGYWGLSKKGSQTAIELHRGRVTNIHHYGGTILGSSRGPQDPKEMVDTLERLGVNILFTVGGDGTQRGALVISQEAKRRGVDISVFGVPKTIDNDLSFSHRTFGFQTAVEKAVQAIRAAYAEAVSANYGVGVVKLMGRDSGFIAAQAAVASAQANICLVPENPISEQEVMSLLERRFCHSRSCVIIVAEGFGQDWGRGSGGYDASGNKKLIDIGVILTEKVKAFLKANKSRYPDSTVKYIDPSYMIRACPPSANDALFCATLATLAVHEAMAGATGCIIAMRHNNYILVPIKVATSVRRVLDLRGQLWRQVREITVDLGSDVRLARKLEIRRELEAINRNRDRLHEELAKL
# Chain of DNA dC->dU-editing enzyme APOBEC-3G (Homo sapiens) (Q9HC16 whole entry, looked up): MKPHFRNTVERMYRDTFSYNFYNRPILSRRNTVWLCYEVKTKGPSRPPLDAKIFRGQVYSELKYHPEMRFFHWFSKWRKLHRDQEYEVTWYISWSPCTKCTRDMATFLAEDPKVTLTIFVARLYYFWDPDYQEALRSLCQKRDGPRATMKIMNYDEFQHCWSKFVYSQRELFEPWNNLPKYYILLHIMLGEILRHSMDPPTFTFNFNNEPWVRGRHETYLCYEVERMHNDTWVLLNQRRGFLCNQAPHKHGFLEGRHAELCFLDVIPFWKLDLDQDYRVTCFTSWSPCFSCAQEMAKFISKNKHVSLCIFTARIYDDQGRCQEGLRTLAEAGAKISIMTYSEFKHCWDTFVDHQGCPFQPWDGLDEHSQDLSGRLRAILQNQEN
# Chain of Cytochrome P450 2C19 (Homo sapiens) (P33261 whole entry, looked up): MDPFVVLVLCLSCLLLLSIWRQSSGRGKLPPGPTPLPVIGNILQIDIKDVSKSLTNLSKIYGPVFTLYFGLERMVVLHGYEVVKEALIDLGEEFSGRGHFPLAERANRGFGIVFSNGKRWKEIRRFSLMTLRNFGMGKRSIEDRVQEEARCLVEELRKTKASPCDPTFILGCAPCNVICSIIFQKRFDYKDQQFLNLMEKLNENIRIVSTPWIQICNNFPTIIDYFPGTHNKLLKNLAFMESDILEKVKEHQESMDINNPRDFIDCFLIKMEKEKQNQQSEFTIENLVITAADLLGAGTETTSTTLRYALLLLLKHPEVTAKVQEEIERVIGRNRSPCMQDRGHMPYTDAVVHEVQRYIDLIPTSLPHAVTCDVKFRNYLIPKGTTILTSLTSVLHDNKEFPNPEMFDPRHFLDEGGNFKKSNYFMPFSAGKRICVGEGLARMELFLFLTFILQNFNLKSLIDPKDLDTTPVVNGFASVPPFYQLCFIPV
structure (smiles),measurement,setting,value
c1ccc2c(c1)CCCc1cc(NCCN3CCOCC3)nnc1-2,Potency,[1],inactive
same,outcome,[2],inactive
same,Potency,[3],> 20.6 µM (inactive)
same,Potency,[4],> 20.6 µM (inactive)
O[C@@](CCN1CCCCC1)(c1ccccc1)[C@@H]1C[C@H]2C=C[C@@H]1C2,Potency,[1],inactive
same,outcome,[2],inactive
same,Potency,[3],> 20.6 µM (inactive)
same,Potency,[4],> 20.6 µM (inactive)
CN(C/C=C\c1ccccc1)Cc1cccc2ccccc12,Potency,[1],2 µM (active)
same,outcome,[2],inactive
same,Potency,[3],> 20.6 µM (inactive)
same,Potency,[4],> 20.6 µM (inactive)
same,Potency,[5],0.501 µM (active)
same,Potency,ATS189,inactive
same,Potency,ATS95,inactive
same,Potency,CP203,inactive
same,Potency,CP215,inactive
same,Potency,CP335,inactive
same,Potency,DIV14,inactive
same,Potency,DIV17,inactive
O=C(O)[C@@H]1[C@@H]2C[C@H]3c4[nH]c5ccccc5c4CCN3C[C@@H]2CC[C@@H]1O,Potency,[1],12.6 µM (active) and inactive
same,"activity change, negative = inhibition",[6],-27% (inactive)
same,outcome,[2],inactive
same,Potency,[3],> 20.6 µM (inactive) and > 46 µM (inactive)
same,Potency,[4],> 20.6 µM (inactive) and > 46 µM (inactive)
same,Potency,[5],inactive
same,outcome,[7],inactive
same,Potency,[8],inactive
same,Potency,CP203,inactive
same,Potency,DIV17,5.73 µM (active)
CN1CCC[C@@H](CC2c3ccccc3Sc3ccccc32)C1,Potency,[1],inactive
same,"activity change, negative = inhibition",[6],-49.6% (active)
same,outcome,[2],inactive
same,Potency,[3],> 20.6 µM (inactive)
same,Potency,7G8,3.98 µM (active)
same,Potency,ATS189,inactive
same,Potency,CP335,inactive
same,Potency,DIV14,2.28 µM (active)
same,Potency,W2,1.44 µM (active)
COc1ccc(-c2cc(=O)c3c(O)cc(O)cc3o2)cc1,Potency,[3],> 20.6 µM (inactive)
same,Potency,[4],> 20.6 µM (inactive)
same,outcome,[9],inactive
CO[C@@H]1CC[C@@]2(C)[C@@H](CC[C@@]3(C)[C@H]2CC=C2[C@H]4CC(C)(C)[C@H](O)[C@@H](OC(C)=O)[C@]4(CO)[C@H](O)C[C@]23C)[C@@]1(C)CO (tested in a mixture with another compound),Potency,[1],inactive
same,Potency,[3],> 20.6 µM (inactive)
same,Potency,[4],> 20.6 µM (inactive)
CC1(C)S[C@@H]2[C@H](NC(=O)[C@@H](N)c3ccc(O)cc3)C(=O)N2[C@H]1C(=O)O,"activity change, negative = inhibition",[6],-4.29% (inactive)
same,outcome,[2],inactive
COc1ccccc1OC[C@H](O)CO,"activity change, negative = inhibition",[6],-3.75% (inactive)
same,outcome,[2],inactive
same,outcome,[7],inactive
same,Potency,[8],inactive
same,Potency,7G8,inactive
same,Potency,ATS189,inactive
same,Potency,ATS95,inactive
same,Potency,CP203,inactive
same,Potency,CP215,inactive
same,Potency,CP286,inactive
same,Potency,CP335,inactive
same,Potency,DIV14,inactive
same,Potency,DIV17,inactive
same,Potency,GB4,inactive
same,Potency,W2,inactive
NC[C@@H]1O[C@H](O[C@H]2[C@H](O)[C@@H](O[C@H]3[C@H](O)[C@H](N)C[C@H](N)[C@H]3O[C@@H]3O[C@H](CO)[C@@H](O)[C@H](O)[C@@H]3N)O[C@H]2CO)[C@@H](N)[C@H](O)[C@@H]1O,"activity change, negative = inhibition",[6],-6.33% (inactive)
same,outcome,[2],inactive
same,Potency,[3],> 20.6 µM (inactive)
same,Potency,[4],> 20.6 µM (inactive)
CN1[C@H](CC(=O)c2ccccc2)CCC[C@H]1C[C@@H](O)c1ccccc1,Potency,[1],31.6 µM (active)
same,Potency,[5],inactive
same,outcome,[9],inactive
CCN(CC)CCOC(=O)[C@@H](Cc1cccc2ccccc12)C[C@@H]1CCCO1,outcome,[2],inactive
same,Potency,[8],inactive
same,Potency,ATS189,inactive
same,Potency,CP203,inactive
same,Potency,CP215,inactive
same,Potency,CP286,inactive
same,Potency,CP335,inactive
same,Potency,GB4,inactive
same,Potency,W2,2.28 µM (active)
COC(=O)[C@@H]1[C@@H]2C[C@H]3c4[nH]c5cc(OC)ccc5c4CCN3C[C@@H]2C[C@H](OC(=O)/C=C\c2cc(OC)c(OC)c(OC)c2)[C@H]1OC,"activity change, negative = inhibition",[6],0.402% (inactive)
same,outcome,[2],inactive
same,Potency,[3],> 20.6 µM (inactive)
same,Potency,[4],> 20.6 µM (inactive)
same,Potency,7G8,3.16 µM (active)
same,Potency,DIV14,5.73 µM (active)
same,Potency,GB4,5.1 µM (active)
same,Potency,W2,1.81 µM (active)
C[C@@H]1C[C@H](OC(=O)c2ccccc2O)CC(C)(C)C1,Potency,[1],12.6 µM (active)
same,Potency,[3],> 20.6 µM (inactive)
CC1(C)S[C@@H]2[C@H](NC(=O)COc3ccccc3)C(=O)N2[C@H]1C(=O)O (tested in a mixture with another compound),"activity change, negative = inhibition",[6],-7.06% (inactive)
same,outcome,[2],inactive
same,Potency,[4],> 20.6 µM (inactive)
Cc1ccnc(N)c1,Potency,[1],inactive
same,Potency,[3],> 46 µM (inactive)
same,outcome,[9],inactive
CC[C@H](C(=O)[C@H](C)[C@H](O)[C@H](C)CCc1ccc(C)c(O)c1C(=O)O)[C@H]1O[C@](CC)([C@@H]2CC[C@@](O)(CC)[C@H](C)O2)C[C@H]1C,Potency,[1],inactive
same,Potency,[3],> 20.6 µM (inactive)
same,Potency,[4],> 20.6 µM (inactive)
CO[C@@H]1C[C@H](O[C@H]2[C@@H](C)[C@H](O[C@@H]3O[C@@H](C)C[C@@H](N(C)C)[C@@H]3OC(C)=O)[C@H](C)C[C@]3(CO3)C(=O)[C@H](C)[C@H](OC(C)=O)[C@H](C)[C@H](C)OC(=O)[C@@H]2C)O[C@H](C)[C@@H]1OC(C)=O,"activity change, negative = inhibition",[6],11.7% (inactive)
same,outcome,[2],inactive
same,outcome,[7],inactive
same,Potency,[8],inactive
same,Potency,7G8,inactive
same,Potency,ATS189,inactive
same,Potency,ATS95,inactive
same,Potency,CP203,inactive
same,Potency,CP215,inactive
same,Potency,CP286,inactive
same,Potency,DIV14,inactive
same,Potency,DIV17,inactive
C[C@@]12C=CC(=O)C=C1CC[C@H]1[C@H]3CC[C@](O)(C(=O)CO)[C@]3(C)CC(=O)[C@@H]12,"activity change, negative = inhibition",[6],-19.6% (inactive)
COc1cccc(-c2nc(NCCc3c[nH]c4ccc(OC)cc34)c3ccccc3n2)c1,Potency,[1],1.58 µM (active)
same,Potency,[3],> 46 µM (inactive)
same,Potency,[4],> 46 µM (inactive)
same,Potency,[5],1.58 µM (active)
CC[N+]1(C)[C@@H]2CC[C@H]1CC(OC(=O)[C@H]1CC[C@@](C(=O)OC3C[C@H]4CC[C@@H](C3)[N+]4(C)CC)(c3ccccc3)c3ccccc31)C2 (some centres not stated),outcome,[2],inactive
same,Potency,[3],> 20.6 µM (inactive)
same,Potency,[4],> 20.6 µM (inactive)
